# Data from PubChem BioAssay.
# Active and inactive are the calls of the source.
# Test system: not listed separately
# Experiment: S. cerevisiae growth modulation with rapamycin, primary screen, strain BY4716, OD600, 96 h (AID 1091); also: test concentration not given here
# Conditions: higher = more signal, called active from +8 up or from −8 down
row,Structure (SMILES),z-score
1,Cc1ccc(F)cc1S(=O)(=O)N[C@@H]1CCN(Cc2ccc(CC(C)C)cc2)C1,-4.49 (inactive)
2,CCc1cc2c(nc1CC)CCN(CCC(C)=NOC(C)CN1CCCc3nc(C)c(C)cc31)C2 (centres undefined),-1.28 (inactive)
3,Cc1ccc(S(=O)(=O)N[C@@H]2COC(=O)[C@H](C)COC(=O)CC=C[C@H]2C)cc1,1.2 (inactive)
4,O=C1C[C@@H](O)[C@@H](O)[C@@H]2[C@@H]3C(=O)N(Cc4ccc5c(c4)OCO5)C(=O)[C@@H]3CC[C@@H]12,-0.246 (inactive)
5,CN1C(=O)[C@@]2(CCC(=O)OC(C)(C)C)N=C(c3ccc(OCCCO)cc3)O[C@H]2c2ccccc21,0.0793 (inactive)
6,COCCOC(=O)N1C(=O)[C@@]2(c3cc(C#CC4(O)CCCCCC4)ccc31)[C@H](C(=O)N1CCN(c3ncccn3)CC1)[C@H]1C(=O)O[C@H](c3ccccc3)[C@H](c3ccccc3)N1[C@@H]2c1ccc(OCCO)cc1,5.93 (inactive)
7,CCOC(=O)[C@H](CC(C)C)NC(=O)CCC1CC(OC(=O)NCc2cccc3ccccc23)CC2(CCCC(COC(=O)NCCc3ccccc3OC)O2)O1 (some centres undefined),0.407 (inactive)
8,COC(=O)[C@H](C)NC(=O)CCC1CC(OC(=O)NCc2cccc3ccccc23)CC2(CCCC(COC(=O)NCCc3ccc(Cl)cc3)O2)O1 (some centres undefined),0.511 (inactive)
9,O[C@@H](Cc1ccccc1)[C@H]1C2C=CCCC(c3ccccc3)=C2CN1Cc1cccc(Cl)c1 (some centres undefined),-1.09 (inactive)
10,O=C1[C@H]2[C@H]3[C@H](O)[C@H](O)CC(=NO[C@@H]4O[C@H](CO)[C@@H](O)[C@H](O)[C@H]4O)[C@@H]3CC[C@H]2C(=O)N1Cc1ccccc1,-0.556 (inactive)
11,COCCOC(=O)N1C(=O)[C@@]2(c3cc(C#CCNC(N)=O)ccc31)[C@H](c1ccccc1OCCO)N1[C@H](c3ccccc3)[C@H](c3ccccc3)OC(=O)[C@H]1[C@@H]2C(=O)N1CCN(c2ncccn2)CC1,3.85 (inactive)
12,O=C1[C@H]2[C@H]3[C@H](O)[C@H](O)CC(=NO[C@@H]4O[C@H](CO)[C@@H](O)[C@H](O)[C@H]4O)[C@H]3CC[C@H]2C(=O)N1Cc1ccccc1,-0.987 (inactive)
13,CC(C)(C)N1C(=O)[C@H]2[C@H]3[C@H](O)[C@H](O)CC(=NO[C@@H]4O[C@H](CO)[C@@H](O)[C@H](O)[C@H]4O)[C@@H]3CC[C@H]2C1=O,-1.47 (inactive)
14,O=C1[C@H]2[C@H]3[C@H](O)[C@H](O)CC(=NO[C@@H]4O[C@H](CO)[C@@H](O)[C@H](O)[C@H]4O)[C@H]3CC[C@H]2C(=O)N1C1CCCCC1,-0.0694 (inactive)
15,CC[C@@H](c1ccccc1)n1c(=O)n2n(c1=O)[C@H]1[C@H](O)[C@@H]3O[C@@H]3C(=NOCC(C)C)[C@H]1CC2,1.37 (inactive)
16,CCCC[C@@H](O)C1=C(C)C[C@H]2C(=O)N(Cc3ccccc3)C(=O)[C@H]2[C@H]1CO,0.0211 (inactive)
17,CC(C)=C1C(=O)C(c2ccccc2)=C2CN3C(=O)N(CCc4ccccc4)C(=O)[C@]3(Cc3ccc(F)cc3)[C@H]21,0.135 (inactive)
18,N#Cc1ccc(NN2C(C(O)c3cc(C(F)(F)F)cc(C(F)(F)F)c3)C=CC3C(=O)N(c4ccccc4)C(=O)C32)cc1 (centres undefined),4.19 (inactive)
19,[N-]=[N+]=NCc1ccccc1[C@@H]1OC(c2ccc(OCCCO)cc2)=N[C@]1(Cc1ccccc1)C(=O)N1CCOCC1,0.303 (inactive)
20,CC(CCN1CCCCc2nc(C)c(C)cc21)=NOC(C)CN1CCCCc2nc(C)c(C)cc21 (centres undefined),0.187 (inactive)
21,O=C(NN=C1C[C@@H](O)[C@@H](O)[C@@H]2[C@@H]3C(=O)N(c4cccc(Oc5ccccc5)c4)C(=O)[C@@H]3CC[C@H]12)OCc1ccccc1,-0.669 (inactive)
22,CCOC(=O)CCN1C(=O)[C@H]2[C@H]3[C@H](O)[C@H](O)CC(=O)[C@H]3CC[C@H]2C1=O,0.341 (inactive)
23,O=C1O[C@@H](c2ccccc2)[C@@H](c2ccccc2)N2[C@@H](c3ccc(OCCO)cc3)[C@]3(C(=O)Nc4ccc(C#CCCO)cc43)[C@@H](C(=O)N3CCCCCCC3)[C@H]12,2.23 (inactive)
24,c1ccc(C2NCCc3c2[nH]c2ccccc32)cc1 (centres undefined),-0.962 (inactive)

# Biological target: Torsin-1A-interacting protein 2 (Homo sapiens) (UniProt Q8NFQ8)
# Experiment: LULL1 binders on small-molecule microarray, primary screen, cell lysate, human LULL1 lysate, 635/667 nm fluorescence (AID 1092);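 also: probe is lysate of COS7 cells overexpressing human LULL1; score merges per-feature 667 nm fluorescence with signal-to-noise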
# Conditions: hLULL1 lysate binding, 635 nm fluorescence, higher = more signal
# Sequence of Torsin-1A-interacting protein 2 (Homo sapiens) (Q8NFQ8 whole entry, looked up): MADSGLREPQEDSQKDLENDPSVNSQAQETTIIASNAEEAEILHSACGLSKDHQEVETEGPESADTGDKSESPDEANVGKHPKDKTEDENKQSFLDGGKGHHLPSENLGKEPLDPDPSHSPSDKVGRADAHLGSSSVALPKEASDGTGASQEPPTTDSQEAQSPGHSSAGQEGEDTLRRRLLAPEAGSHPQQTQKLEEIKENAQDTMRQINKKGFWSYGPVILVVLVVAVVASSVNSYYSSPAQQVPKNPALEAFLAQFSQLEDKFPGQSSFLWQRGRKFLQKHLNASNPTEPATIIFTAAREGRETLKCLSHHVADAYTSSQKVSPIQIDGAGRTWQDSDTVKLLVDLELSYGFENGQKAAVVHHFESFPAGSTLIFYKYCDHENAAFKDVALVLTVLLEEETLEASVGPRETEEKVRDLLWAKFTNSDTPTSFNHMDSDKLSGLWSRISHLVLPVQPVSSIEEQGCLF
row,Structure (SMILES),composite z-score
1,COc1ccc([Si](C)(C)[C@H]2[C@H](CC(=O)N3CCC[C@H]3CO)O[C@@]3(C(=O)N(Cc4cccc(N5C(=O)COc6ccccc65)c4)c4ccccc43)[C@@H]2C)cc1,2.25
2,CC(=O)OC[C@H]1O[C@H](C#CCCCc2ccccc2)C=C[C@@H]1OC(C)=O,1.01
3,CC(C)[C@H](NC(=O)OC(C)(C)C)[C@@H](O)CC(=O)OC(C)(C)C,-1.63
4,COCCCNC(=O)[C@]1(CCC(=O)OC(C)(C)C)N=C(c2ccc(OCCCO)cc2)O[C@@H]1c1ccccc1N=[N+]=[N-],3.81
5,C[C@@H]1C=CCC(=O)OC[C@H](C)C(=O)N[C@@H](C)C(=O)OC1,-0.412
6,COC(=O)[C@@]1(Cc2ccc(F)cc2)[C@H]2c3cc(C(=O)N(C)C)n(Cc4ccc(OC)c(OC)c4)c3C[C@H]2CN1C(=O)c1ccccc1,1.54
7,CCCCCN1CC=CC23O[C@@H]4C=CCOC(=O)[C@@H]4[C@H]2C(=O)N(CCCCCCO)[C@@H]3C1=O (some centres undefined),0.865
8,COc1ccc(O[C@H]2C=C[C@@H](c3ccccc3)O[C@@H]2COC(=O)CCC(C)=NO[C@H](C)c2cn([C@@H]3COC[C@H]3O)nn2)cc1,0.146
9,C#C[C@@H]1Oc2ccccc2S(=O)(=O)N2CCC[C@H]12,-0.875
10,CC(C)(C)OC(=O)CC[C@]1(C(N)=O)COC(c2ccc(OCCCO)cc2)=N1,3.09
11,COc1ccc(O[C@H]2C=C[C@@H](c3ccccc3)O[C@@H]2COC(=O)CCC(C)=NOC[C@@H](C)[C@H](OCc2ccccc2)C(C)C)cc1,-0.694
12,Cc1ccc(F)cc1S(=O)(=O)N[C@@H]1CCN(Cc2ccc(CC(C)C)cc2)C1,1.59
13,CCc1cc2c(nc1CC)CCN(CCC(C)=NOC(C)CN1CCCc3nc(C)c(C)cc31)C2 (centres undefined),1.41
14,Cc1ccc(S(=O)(=O)N[C@@H]2COC(=O)[C@H](C)COC(=O)CC=C[C@H]2C)cc1,-0.366
15,O=C1C[C@@H](O)[C@@H](O)[C@@H]2[C@@H]3C(=O)N(Cc4ccc5c(c4)OCO5)C(=O)[C@@H]3CC[C@@H]12,1.01
16,CN1C(=O)[C@@]2(CCC(=O)OC(C)(C)C)N=C(c3ccc(OCCCO)cc3)O[C@H]2c2ccccc21,2.82
17,COCCOC(=O)N1C(=O)[C@@]2(c3cc(C#CC4(O)CCCCCC4)ccc31)[C@H](C(=O)N1CCN(c3ncccn3)CC1)[C@H]1C(=O)O[C@H](c3ccccc3)[C@H](c3ccccc3)N1[C@@H]2c1ccc(OCCO)cc1,2.61
18,CCOC(=O)[C@H](CC(C)C)NC(=O)CCC1CC(OC(=O)NCc2cccc3ccccc23)CC2(CCCC(COC(=O)NCCc3ccccc3OC)O2)O1 (some centres undefined),2.96

row,Structure (SMILES),composite z-score
1,COC(=O)[C@H](C)NC(=O)CCC1CC(OC(=O)NCc2cccc3ccccc23)CC2(CCCC(COC(=O)NCCc3ccc(Cl)cc3)O2)O1 (some centres undefined),1.57
2,O[C@@H](Cc1ccccc1)[C@H]1C2C=CCCC(c3ccccc3)=C2CN1Cc1cccc(Cl)c1 (some centres undefined),1.73
3,O=C1[C@H]2[C@H]3[C@H](O)[C@H](O)CC(=NO[C@@H]4O[C@H](CO)[C@@H](O)[C@H](O)[C@H]4O)[C@@H]3CC[C@H]2C(=O)N1Cc1ccccc1,0.218
4,COCCOC(=O)N1C(=O)[C@@]2(c3cc(C#CCNC(N)=O)ccc31)[C@H](c1ccccc1OCCO)N1[C@H](c3ccccc3)[C@H](c3ccccc3)OC(=O)[C@H]1[C@@H]2C(=O)N1CCN(c2ncccn2)CC1,2.22
5,O=C1[C@H]2[C@H]3[C@H](O)[C@H](O)CC(=NO[C@@H]4O[C@H](CO)[C@@H](O)[C@H](O)[C@H]4O)[C@H]3CC[C@H]2C(=O)N1Cc1ccccc1,0.903
6,CC(C)(C)N1C(=O)[C@H]2[C@H]3[C@H](O)[C@H](O)CC(=NO[C@@H]4O[C@H](CO)[C@@H](O)[C@H](O)[C@H]4O)[C@@H]3CC[C@H]2C1=O,1.97
7,O=C1[C@H]2[C@H]3[C@H](O)[C@H](O)CC(=NO[C@@H]4O[C@H](CO)[C@@H](O)[C@H](O)[C@H]4O)[C@H]3CC[C@H]2C(=O)N1C1CCCCC1,1.58
8,CC[C@@H](c1ccccc1)n1c(=O)n2n(c1=O)[C@H]1[C@H](O)[C@@H]3O[C@@H]3C(=NOCC(C)C)[C@H]1CC2,0.543
9,CCCC[C@@H](O)C1=C(C)C[C@H]2C(=O)N(Cc3ccccc3)C(=O)[C@H]2[C@H]1CO,-0.463
10,CC(C)=C1C(=O)C(c2ccccc2)=C2CN3C(=O)N(CCc4ccccc4)C(=O)[C@]3(Cc3ccc(F)cc3)[C@H]21,2.04
11,N#Cc1ccc(NN2C(C(O)c3cc(C(F)(F)F)cc(C(F)(F)F)c3)C=CC3C(=O)N(c4ccccc4)C(=O)C32)cc1 (centres undefined),3.45
12,[N-]=[N+]=NCc1ccccc1[C@@H]1OC(c2ccc(OCCCO)cc2)=N[C@]1(Cc1ccccc1)C(=O)N1CCOCC1,3.52
13,CC(CCN1CCCCc2nc(C)c(C)cc21)=NOC(C)CN1CCCCc2nc(C)c(C)cc21 (centres undefined),2.37
14,O=C(NN=C1C[C@@H](O)[C@@H](O)[C@@H]2[C@@H]3C(=O)N(c4cccc(Oc5ccccc5)c4)C(=O)[C@@H]3CC[C@H]12)OCc1ccccc1,0.415
15,CCOC(=O)CCN1C(=O)[C@H]2[C@H]3[C@H](O)[C@H](O)CC(=O)[C@H]3CC[C@H]2C1=O,0.35
16,O=C1O[C@@H](c2ccccc2)[C@@H](c2ccccc2)N2[C@@H](c3ccc(OCCO)cc3)[C@]3(C(=O)Nc4ccc(C#CCCO)cc43)[C@@H](C(=O)N3CCCCCCC3)[C@H]12,3.83
17,c1ccc(C2NCCc3c2[nH]c2ccccc32)cc1 (centres undefined),0.872
